# Experimental data as given in PubChem BioAssay (EPA / NIEHS).
# Calls of active or inactive are those of the source. The calls were made as follows: active = hit-call score of the fitted dose curve at least 0.9, where 1 is the maximum; inactive = score below 0.9.
# Test: ATG_PXRE_CIS: Attagene CIS-FACTORIAL HepG2 Assay for human Pregnane X Receptor Element (PXRE) (AID 2282957)
# Details: HepG2 Attagene CIS-FACTORIAL PXRE reporter, mRNA; actives raise or lower the signal
# Protocol: ATG_CIS is a cell-based, multiplexed-readout assay that uses HepG2, a human liver cell line, with measurements taken at 24 hours after chemical dosing in a 24-well plate.ATG_PXRE_CIS is one of 52 assay component(s) measured or calculated from the ATG_CIS assay. It is designed to make measurements of mRNA induction, a form of inducible reporter, as detected with fluorescence intensity signals by Reverse transcription polymerase chain reaction (RT-PCR) and Capillary electrophoresis technology.Data from the assay component ATG_PXRE_CIS was analyzed into 1 assay endpoint. This assay endpoint, ATG_PXRE_CIS, was analyzed with bidirectional fitting relative to DMSO as the negative control and baseline of activity. Using a type of inducible reporter, measures of mRNA for gain or loss-of-signal activity can be used to understand the reporter gene at the transcription factor-level as they relate to the gene NR1I2. Furthermore, this assay endpoint can be referred to as a primary readout, because this assay has produced multiple assay endpoints where this one serves a reporter gene function. To generalize the intended target to other relatable targets, this assay endpoint is annotated to the nuclear receptor intended target family, where the subfamily is non-steroidal.
# Human liver HepG2 cells are transiently transfected with multiple reporter transcription units (MRTUs) in 6-well plates using FuGene 6 reagent (Roche; 3 ml FuGene/1 mg DNA). The MRTU constructs are regulated by a cis-regulating element (promoter). […] A major difference between the CIS and TRANS system is that in CIS activities of endogenous TFs are measured, whereas the TRANS assay evaluates changes in activities of exogenous, chimeric NR-Gal4 proteins. […] At the end of 24 hour incubation, total RNA was isolated using TriZol reagent (Invitrogen). The isolated RNA is then reverse-transcribed using oligo(dT) primer and Mo-MLV reverse transcriptase (Invitrogen) with DNAse I (Ambion) treatment for 30 min. The one-tenth of the produced cDNA was amplified by PCR using Taq DNA polymerase (Invitrogen) and two reporter sequence-specific primers. The PCR products were fluorescently labeled by primer extension with 6-arboxyfluorescein (6-FAM) 5'-labeled reporter sequence-specific primer (2 min at 95 C, 20 s at 68 C and 10 min at 72 C) and these products were digested with 5U of HpaI (New England Biolabs) for 2h at 37 C. The fragments were purified using Qiaquick PCR columns (Qiagen), analyzed on an ABI 3130xL genetic analyzer (Applied Biosystems) with peak positions identified by using a set of X-rhodamine (ROX)-labeled MapMarker1000 molecular weight standards (BioVentures). The raw capillary electrophoresis data was processed using Attagraph software (Attagene).
SMILES,outcome,AC50
O=C(O)c1ccc(C(=O)O)cc1,inactive,
CC(=O)C=CC1=C(C)CCCC1(C)C,,0.716 µM (active)
CC(=O)Nc1ccccc1O,inactive,
OCc1cccnc1,inactive,
CCCCCC=CCC(=O)OC,,100 µM (active)
COc1ccc(Cl)cc1C,inactive,
O=C1CCCCCCCCCCOCCCCO1,,26.6 µM (active)
O=C1OC2(c3cc(Br)c(O)c(Br)c3Oc3c2cc(Br)c(O)c3Br)c2c(Cl)c(Cl)c(Cl)c(Cl)c21,,5.13 µM (active)
COc1cc(C(C)(C)C)c(O)c(C(C)(C)C)c1,,2.09 µM (active)
NNc1nc(-c2ccc(N)cc2)cs1,inactive,
COc1ccc(NC(=O)CC(C)=O)cc1,inactive,
O=S(=O)(O)c1cccc2c(S(=O)(=O)O)cccc12,inactive,
OCCOCCOCCOCCO,,29.4 µM (active)
O=C(O)CCCCCCCC(=O)O,inactive,
CC(C)C1CCC(O)CC1 (stereo not given),inactive,
CCc1ccc(C=O)cc1,inactive,
CC(C)C[C@H]1C(=O)N2CCC[C@H]2[C@]2(O)O[C@](NC(=O)[C@@H]3C=C4c5cccc6[nH]c(Br)c(c56)C[C@H]4N(C)C3)(C(C)C)C(=O)N12,,0.302 µM (active)
CC[C@]12CCCN3CCc4c(n(c5ccccc45)[C@@](O)(C(=O)OC)C1)[C@@H]32,,7.96 µM (active)
CC(C)(Oc1ccc(CCNC(=O)c2ccc(Cl)cc2)cc1)C(=O)O,,25.6 µM (active)
c1ccc2c(c1)c1cccc3ccc4cccc2c4c31,inactive,

SMILES,outcome,AC50
Cc1cc(C2(c3cc(C)c(O)cc3C)OS(=O)(=O)c3ccccc32)c(C)cc1O,,24.2 µM (active)
COCCCOc1ccnc(CS(=O)c2nc3ccccc3[nH]2)c1C (stereo not given),,6.74 µM (active)
CC1(C)C(=O)N(Br)C(=O)N1Cl,,67.5 µM (active)
Clc1ccc(Cl)c(Cl)c1Cl,inactive,
CCOC(=O)c1ccccc1OC,,54 µM (active)
CN1[C@@H]2CC(OC(=O)[C@H](CO)c3ccccc3)C[C@H]1[C@@H]1O[C@@H]12 (stereo not given in full),inactive,
Cc1cccc(C)c1[N+](=O)[O-],inactive,
CC(C)=CCC/C(C)=C/COC=O,inactive,
O=C(O)CN(CCN(CC(=O)O)CC(=O)O)CCN(CC(=O)O)CC(=O)O,inactive,
OC1C(O)C(O)C(O)C(O)C1O (stereo not given),inactive,
CC(=O)C(C)=O,,26.5 µM (active)
CCCCOCCOCCSC#N,,1.92 µM (active)
CC(CCO)CCc1ccccc1 (stereo not given),,41.1 µM (active)
CC(=O)O[C@H](CC(=O)[O-])C[N+](C)(C)C,inactive,
COC(C(=O)O)c1ccccc1 (stereo not given),inactive,
Cc1c(Cl)c(=O)oc2cc(O)ccc12,,70.3 µM (active)
CC(C)=CCC[C@](C)(O)[C@@H]1CC=C(C)CC1,,11.1 µM (active)
C/C=C(\C)C(=O)OCc1ccccc1,inactive,
CCC(=O)/C=C/C1C(C)=CCCC1(C)C (stereo not given),,4.76 µM (active)
CC1(C)CCC(C)(C)c2cc(C(=O)Nc3ccc(C(=O)O)cc3)ccc21,,53.9 µM (active)
